The values that follow come from PubChem BioAssay (EPA / NIEHS).

In assay [1] the test system is Thyroperoxidase (TPO), gene 54314. The assay is described as follows: CCTE_Simmons_AUR_rTPO: CCTE's Amplex UltraRed Assay for Thyroperoxidase (TPO) Inhibition, Simmons Lab (AID 2283662).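 For AC50: potency for loss of signal meaning inhibition of peroxidase activity.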 In short, it runs like this:
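Endpoint is decreased Amplex UltraRed fluorescence after a 30-min, 37C reaction of rat thyroid microsomes with 300 uM H2O2. Eight test concentrations (5 nM–87.5 uM final) in 0.5% DMSO, three biological replicates each.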

In assay [2] the target is Luciferin 4-monooxygenase (Photinus pyralis) (UniProt P08659). The assay is described as follows: CCTE_Simmons_QuantiLum_inhib_2: CCTE's Firefly Luciferase Inhibition Assay, Simmons Lab (AID 2283767).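 For AC50: potency for inhibitors that lower luciferase luminescence relative to DMSO.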 The procedure, abridged: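 Cell-free QuantiLum luciferase, 5 ng/well; compounds 5 nM–87.5 uM final, 8 conc, 0.5% DMSO; 30 min, 37C, dark. Detection reagent (150 uM D-luciferin, 147 uM dATP, CoA, DTT, pH 7.8 final) injected per well, kinetic luminescence. Triplicate biological replicates.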

Assay [3] is described as follows: STM_H9_OrnCyssISnorm_ratio: Stemina devTOX quickPredict H9 human embryonic stem cell (hESC)-based Assay for Ornithine (ORN):Cystine (CYSS) Ratio (AID 2283714). The procedure, abridged:
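H9 hESC, 72h, q24h re-dose; last-day media → acetonitrile deproteinization → UPLC-HRMS. ORN:CYSS ratio from isotope-normalized EIC areas, vs 0.1% DMSO; MTX references on each plate.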

A short description of assay [4]: CCTE_Simmons_CellTiterGLO_HEK293T: Viability Assessment in CCTE's Assays for Thyroperoxidase (TPO) Inhibition, Simmons Lab (AID 2283665).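 For AC50: cells exposed to compound for 24 h before readout; actives reduce ATP signal below DMSO vehicle meaning cytotoxicity.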 In short, it runs like this:
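Luminescent ATP readout (CellTiter-Glo, 20 min at room temperature) after 24 hr exposure of HEK293T cells to 5 nM–87.5 uM final compound; signal loss relative to DMSO vehicle indicated cytotoxicity; dichlone titrated as positive control.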
(In general: Cellular ATP, detected with luciferase, serves as a proxy for viable cell number.)

A short description of assay [5]: Tanguay_ZF_120hpf_NC_legacy: (Legacy) Oregon State University Tanguay Lab 120 Hour Post-fertilization zebrafish Assay for Notochord and Tail Malformation (AID 2283656). In short, it runs like this:
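Binary notochord-distortion calls, made by brightfield inspection, form the read-out; activity is fitted in the positive direction against DMSO. Exposure ran statically from 6 to 120 hpf at 28C with 0.64% DMSO.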

Assay [6] can be described thus: Tanguay_ZF_120hpf_TR_legacy: (Legacy) Oregon State University Tanguay Lab 120 Hour Post-fertilization zebrafish Assay for Touch Response (AID 2283667). In short, it runs like this:
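Readout is presence or absence of touch response in 120 hpf zebrafish larvae, assessed by brightfield observation after continuous static exposure at 28C. Final vehicle was 0.64% (vol/vol) DMSO.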

Assay [7] can be described thus: Tanguay_ZF_120hpf_ActivityScore_legacy: (Legacy) Oregon State University Tanguay Lab 120 Hour Post-fertilization zebrafish Assay Score for Activity (AID 2283742). On the procedure:
Tanguay_ZF_120hpf_legacy is a whole embryo, multiplexed endpoint assay using zebrafish larvae exposed for 120 hours post fertilization on a 96-well plate.Tanguay_ZF_120hpf_ActivityScore_legacy is one of one assay component(s) measured or calculated from the Tanguay_ZF_120hpf_legacy assay. It is designed to make measurements of developmental malformations and mortality as detected with brightfield microscopy and combines scoring from 18 other assay components measuring more specific morphologies.Data from the assay component Tanguay_ZF_120hpf_ActivityScore_legacy was analyzed into 1 assay endpoints. This assay endpoint, Tanguay_ZF_120hpf_ActivityScore_legacy, was analyzed in the positive analysis fitting direction relative to DMSO as the negative control and baseline of activity. Using a type of morphology reporter, gain-of-signal activity can be used to understand changes in developmentals as they relate to the whole embryo. To generalize the intended target to other relatable targets, this assay endpoint is annotated to the zebrafish development intended target family, where the subfamily is embryonic morphogenesis and mortality.
Zebrafish husbandry: Tropical 5D wild-type adult zebrafish were housed in at an approximate density of 1000 per 100 gallon tank at the Sinnhuber Aquatic Research Laboratory, Oregon State University, Corvallis, OR. […] At 24 hpf, embryos were assessed for photomotor response using a custom photomotor response analysis tool (PRAT) and for developmental toxicity endpoints (MO24: mortality at 24 hpf, DP: developmental progression, SM: spontaneous movement, and NC: notochord distortion). At 120 hpf, locomotor activity was measured using Viewpoint Zebralab and assessed for 18 endpoints. Zebrafish acquisition and analysis program (ZAAP), a custom program designed to inventory, acquire, and manage zebrafish data, was used to collect developmental endpoints as either present or absent (i.e., binary responses were recorded). If mortality occurred for an embryo (at either 24 or 120 hpf), the non-mortality endpoints were not measured.

Assay [8] can be described thus: STM_H9_OrnithineISnorm_perc: Stemina devTOX quickPredict H9 human embryonic stem cell (hESC)-based Assay for Ornithine (ORN) Metabolite Biomarker, Normalized (AID 2283712; active = hit-call score of the fitted dose curve at least 0.9, where 1 is the maximum; inactive = score below 0.9;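 note: ornithine released into spent medium during last day measured by mass spectrometry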). An excerpt: STM_H9_secretome utilizes undifferentiated H9 cells to measure relative changes in two metabolites, ornithine (ORN) and cystine (CYSS) in the secretome, targeting a critical drop in the ORN/CYSS ratio as a biomarker for developmental toxicity.STM_H9_OrnithineISnorm is one of 10 components calculated in the STM_H9_secretome assay. It measures the integrated area of the endogenous ornithine normalized to the spiked-in isotopically labeled standard and to the median value of the 0.1% DMSO neutral control treatment using UPLC-HRMS technology.Data from the assay component STM_H9_OrnithineISnorm_perc was analyzed at the assay endpoint STM_H9_OrnithineISnorm_perc in the positive analysis fitting direction relative to DMSO as the negative control and baseline of activity. […]
H9 hESCs maintained in a pluripotent state were exposed to test compound for 72h with chemical replenishment with media replacement every 24h. Cell-conditioned media from the final 24-h treatment period was collected for analysis of the targeted biomarker, and cell viability of the corresponding cell layer was assessed. […] Cell viability was measured using the CellTiter-Fluor assay (Promega, Madison, Wisconsin) based on proteolytic cleavage of a substrate to fluorescent signal proportional to the number of living cells. […]

A short description of assay [9]: STM_H9_CystineISnorm_perc: Stemina devTOX quickPredict H9 human embryonic stem cell (hESC)-based Assay for Cystine (CYSS) Metabolite Biomarker, Normalized (AID 2283713; active = hit-call score of the fitted dose curve at least 0.9, where 1 is the maximum; inactive = score below 0.9). The procedure, abridged:
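UPLC-HRMS read-out: endogenous cystine peak area in spent medium, normalized to isotope-labeled internal standard and to median of 0.1% DMSO controls. Pluripotent H9 cells, 72h exposure, daily medium/compound replenishment; medium from last 24h sampled.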

In assay [10] the target is zebrafish Estrogen Receptor (ESR1), esr1 (gene 259252) (UniProt P57717). Kind of assay: ATG_zfER1_XSP1: Attagene TRANS-FACTORIAL Multi-Species (XSP1) HepG2 Assay for zebrafish Estrogen Receptor (ESR1) (AID 2283772). The procedure, abridged:
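Readout: fluorescent reporter mRNA, RT-PCR plus FAM labelling, HpaI digest, capillary electrophoresis; gain-of-signal fit vs DMSO. HepG2, transient multi-reporter TRANS (NR-GAL4 chimera), 24 h chemical exposure, 3 nM 6-alpha-fluorotestosterone co-added.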

Results filed as inconclusive are left out. Active and inactive are the calls of the source. Rule for the calls, unless noted: active = hit-call score of the fitted dose curve at least 0.9, where 1 is the maximum; inconclusive = response in the unintended direction; inactive = score below 0.9.

Sequence of Luciferin 4-monooxygenase (Photinus pyralis) (P08659 whole entry, looked up): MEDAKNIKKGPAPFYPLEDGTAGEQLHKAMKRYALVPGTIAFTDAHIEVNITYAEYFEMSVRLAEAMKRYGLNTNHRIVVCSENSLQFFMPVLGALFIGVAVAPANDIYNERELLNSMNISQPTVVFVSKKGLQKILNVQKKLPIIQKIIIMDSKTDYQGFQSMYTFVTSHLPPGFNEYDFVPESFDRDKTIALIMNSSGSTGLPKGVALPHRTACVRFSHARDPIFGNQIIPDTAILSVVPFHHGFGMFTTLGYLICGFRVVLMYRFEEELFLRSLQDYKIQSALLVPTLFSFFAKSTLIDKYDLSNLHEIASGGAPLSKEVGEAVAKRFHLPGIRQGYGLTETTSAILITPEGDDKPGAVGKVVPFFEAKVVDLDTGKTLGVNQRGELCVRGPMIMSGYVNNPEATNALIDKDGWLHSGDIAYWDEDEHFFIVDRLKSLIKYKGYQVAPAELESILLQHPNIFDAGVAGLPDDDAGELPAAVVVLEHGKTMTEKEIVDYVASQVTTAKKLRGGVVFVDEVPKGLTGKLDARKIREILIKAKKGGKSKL
Sequence of zebrafish Estrogen Receptor (ESR1), esr1 (gene 259252) (P57717 whole entry, looked up, the tested form may be a part): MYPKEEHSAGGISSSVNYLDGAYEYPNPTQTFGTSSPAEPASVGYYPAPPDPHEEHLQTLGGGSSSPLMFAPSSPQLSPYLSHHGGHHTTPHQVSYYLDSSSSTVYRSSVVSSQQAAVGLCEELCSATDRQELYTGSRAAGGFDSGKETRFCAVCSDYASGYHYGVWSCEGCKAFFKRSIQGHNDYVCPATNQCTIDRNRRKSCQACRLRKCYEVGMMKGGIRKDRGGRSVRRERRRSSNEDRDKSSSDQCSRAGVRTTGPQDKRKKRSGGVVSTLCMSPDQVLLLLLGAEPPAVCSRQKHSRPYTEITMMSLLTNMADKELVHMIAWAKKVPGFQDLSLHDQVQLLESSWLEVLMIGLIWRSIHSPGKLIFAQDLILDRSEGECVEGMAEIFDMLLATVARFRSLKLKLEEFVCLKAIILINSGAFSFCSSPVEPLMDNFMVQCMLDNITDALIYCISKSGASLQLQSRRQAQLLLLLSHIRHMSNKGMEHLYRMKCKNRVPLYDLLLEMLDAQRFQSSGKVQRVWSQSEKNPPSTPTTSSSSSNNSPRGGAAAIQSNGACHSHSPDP

As usually defined, the AC50 is the concentration giving half of the maximal activity seen. `CC(C)(c1ccccc1)c1ccc(Nc2ccc(C(C)(C)c3ccccc3)cc2)cc1`: the AC50 in [1] was 33.8 µM (active); in assay [2] it was 53.8 µM (active).
With `COC(=O)C=Cc1ccccc1`, the result in [3] was inactive.
For `CC1=NN(c2ccc(S(=O)(=O)O)cc2)C(=O)C1N=Nc1ccccc1` (stereo unspecified), the result in assay [1], in [4] and in assay [2] was inactive.
As to `O=C(O)c1cc(O)c2ccccc2c1O`, the AC50 in assay [1] was 30.7 µM (active); in assay [4], 28.6 µM (active); in [2], 39.9 µM (active).
Turning to `CCCCCCCCCC[N+](C)(CCCCCCCCCC)CCC[Si](OC)(OC)OC`, the AC50 in assay [1] is 48.9 µM (active); in assay [4], 16 µM (active).
For the compound `C1CNCCN1`, the compound was called inactive in assay [5], in assay [6] and in assay [7].
Consider `CC1(C)[C@@H]2CC[C@@]1(C)C(=O)C2`, for which the outcome in assay [8] and in [9] was inactive.
As to `COC(=O)c1ccccc1C`, the call in assay [1], in assay [4] and in [2] was inactive.
As for `CCCCCCOc1ccc(N)cc1`, the AC50 in assay [1] was 0.494 µM (active); in assay [2] it was 28.7 µM (active).
`CC(C)c1ccc(O)c(C(C)C)c1`: the AC50 in [1] is 29.7 µM (active); in assay [4] it was 28.4 µM (active). Also, in [2], the call was inactive.
Consider `CCCCCCCCCCCCc1ccc(O)cc1`, for which the half-maximal activity concentration (AC50) in assay [1] was 26.2 µM (active); in [4] it was 11.4 µM (active). Moreover, in assay [2], the result was inactive.
As to `Cc1ccc([N+](=O)[O-])cc1N`, the compound was classed as inactive in [5], in assay [6] and in [7].
`CCCCC1C(=O)N(c2ccccc2)N(c2ccccc2)C1=O`: in assay [1], the AC50 is 39.6 µM (active). The compound was classed as inactive in [4], in assay [3] and in [2].
As for `Oc1ccccc1Cc1ccccc1O`, the AC50 in [3] was 60.6 µM (active).
For the compound `COc1ccc(-c2coc3cc(O)cc(O)c3c2=O)cc1`, the AC50 in assay [1] is 21.4 µM (active); in assay [4] it was 86.5 µM (active); in assay [2], 9.08 µM (active).
For the compound `Nc1ccc(C(=O)O)cc1`, the call in assay [5], in assay [6] and in assay [7] was inactive. In assay [1], the AC50 was 3.19 µM (active).
As to `N#Cc1ccc(C(c2ccc(C#N)cc2)n2cncn2)cc1`, the outcome in assay [1] and in assay [2] was inactive.
On to `CC(C)(C)NC(=O)[C@H]1CC[C@H]2[C@@H]3CC[C@H]4NC(=O)C=C[C@]4(C)[C@H]3CC[C@]12C`, for which the result in [10] was inactive.
Turning to `CC(CCC(=O)O)(c1ccc(O)cc1)c1ccc(O)cc1`, in assay [1], the AC50 is 18.3 µM (active). In addition, the outcome in assay [3] and in assay [2] was inactive.
Turning to `CCCCCCCOC(=O)c1ccc(O)cc1`, the AC50 in [1] was 52.6 µM (active); in [4], 35.7 µM (active); in assay [2], 76.7 µM (active).
On to `CCc1occc(=O)c1O`, for which the AC50 in assay [1] was 31 µM (active). For the same compound, the compound was classed as inactive in assay [2].
Turning to `c1ccc(Nc2cccc3ccccc23)cc1`, the results for the AC50 in assay [1], in assay [4] and in assay [2] were 5.32 µM (active), 28.4 µM (active) and 53.8 µM (active), respectively.
In the case of `CN(C)c1ccc2nc3ccc(=[N+](C)C)cc-3sc2c1`, the AC50 in assay [1] is 34 µM (active); in assay [4], 13.7 µM (active); in assay [3], 2.34 µM (active); in assay [2], 0.676 µM (active).
For the compound `COc1ccc(C(=O)c2ccccc2)c(O)c1`, the compound was classed as inactive in assay [1], in assay [4] and in assay [3]. In addition, in assay [2], the AC50 was 53.6 µM (active).
Regarding `C/C=C/C=C/CCCCCCCO`, the AC50 in assay [1] is 25.8 µM (active); in [4] it was 87.2 µM (active). For the same compound, the result in assay [2] was inactive.
Turning to `O=S(=O)(O)c1ccc(N=Nc2c(O)ccc3ccccc23)cc1`, in assay [1], the call was inactive. Also, the results for the AC50 in [4] and in assay [2] were 18.1 µM (active) and 24.3 µM (active), respectively.
Regarding `CCCCC/C=C\C/C=C\CCCCCCCC(=O)O`, the AC50 in [1] was 43.8 µM (active); in [4], 86.4 µM (active). The call in assay [2] was inactive.
`O=c1c(O)c(-c2ccc(O)cc2O)oc2cc(O)cc(O)c12`: the AC50 was 0.337 µM (active) in assay [1] and 68.3 µM (active) in assay [2]. Besides, the compound was called inactive in assay [4].
